Test results as given in PubChem BioAssay.
Results filed as inconclusive are left out. The source made the active and inactive calls.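 Rule for the calls, unless noted: active = normalized viability below 100% at a tested concentration; inactive = the rest.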

Assays:
[1] = growth inhibition of DIPG glioma cells, dose response, cell-based, SU-DIPG-XVII, MIPE5.0, CellTiter-Glo, qHTS (AID 1347060; cut-off not given, nearly all actives have AC50 up to about 26 µM;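 for AC50: cells exposed to compound for 48 hours before viability readout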); details: SU-DIPG-XVII viability, CellTiter-Glo ATP luminescence
[2] = viability loss in pontine glioma line – cell-based, SU-DIPG-XXV, MIPE5.0, CellTiter-Glo, qHTS, dose response (AID 1347065; cut-off not given, nearly all actives have AC50 up to about 26 µM;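 note: cells exposed to compound for 48 hours before ATP readout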); details: CellTiter-Glo ATP luminescence
[3] = JHH-DIPG-1 glioma cell viability, MIPE5.0 library, CellTiter-Glo luminescence, qHTS (AID 1347067; cut-off not given, nearly all actives have AC50 up to about 26 µM;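 note: cells exposed to compound for 48 hours before readout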); details: JHH-DIPG-1 glioma viability, CellTiter-Glo ATP luminescence
[4] = SU-DIPG-XXV glioma cell viability, MIPE5.0 library, qHTS (AID 1347068; cut-off not given, nearly all actives have IC50 up to about 30 µM;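 for IC50: cells exposed to compound for 48 hours before viability readout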)
[5] = sensitizers of A549 cells to miR-34 induction, primary screen, imaging, A549 dox-inducible miR-34, nuclei and caspase counts (AID 1347080;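 active = compounds whose cell count with miR-34 switched on is under 0.7 times the count with it off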); details: A549 miR-34 inducible, Hoechst nuclei count, 48 h
[6] = survival rescue of mitochondrial mutant cells in low glucose, primary screen, MELAS cybrids, Rieske KO mouse fibroblasts, CellTiter-Glo (AID 1508586;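 active = mean z-score across replicates of 1.96 or higher in either the MELAS or the Rieske mutant cell line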;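 note: z relative to plate mean and SD of compound and empty wells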)
[7] = ovarian cancer cell viability with rucaparib, profiling panel, oncology-focused library, rucaparib conditional (AID 1508598); details: patient-derived ovarian cancer cells, CellTiter-Glo viability, 144 h, stronger effect = lower value
[8] = SU-DIPG-VI glioma cell viability, MIPE4.0 library, CellTiter-Glo luminescence, qHTS (AID 1347066; cut-off not given, nearly all actives have AC50 up to about 30 µM;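 note: cells exposed to compound for 48 hours before readout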); details: CellTiter-Glo ATP luminescence
[9] = viability rescue of complex I mutant cybrids, primary screen, cell-based, galactose medium, ATP luminescence (AID 1645843;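 active = z-score of at least 1.8 in each of two replicates, scored against plate mean and spread of sample wells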;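 note: positive z means more ATP and so rescue of galactose-driven cybrid death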); details: complex I mutant cybrid cells, 72 h, stronger effect = higher value
[10] = stronger effect = lower value, cell number ratio, induced over uninduced
[11] = measured here: relative caspase fold change +Dox/-Dox
[12] = measured here: total cells with miR-34 induction, stronger effect = lower value
[13] = measured here: total cells without miR-34 induction
[14] = at 0.000305 µM, OCI-C5x cells, with rucaparib 10 µM, 100% = cells with rucaparib alone
[15] = at 0.000305 µM, OCI-C5x cells, without rucaparib
[16] = at 0.000305 µM, OCI-P5x cells, with rucaparib 20 µM, 100% = cells with rucaparib alone
[17] = at 0.000305 µM, OCI-P5x cells, without rucaparib
[18] = at 0.00122 µM, OCI-C5x cells, with rucaparib 10 µM, 100% = cells with rucaparib alone
[19] = at 0.00122 µM, OCI-C5x cells, without rucaparib
[20] = at 0.00122 µM, OCI-P5x cells, with rucaparib 20 µM, 100% = cells with rucaparib alone
[21] = at 0.00122 µM, OCI-P5x cells, without rucaparib
[22] = at 0.00488 µM, OCI-C5x cells, with rucaparib 10 µM, 100% = cells with rucaparib alone
[23] = at 0.00488 µM, OCI-C5x cells, without rucaparib
[24] = at 0.00488 µM, OCI-P5x cells, with rucaparib 20 µM, 100% = cells with rucaparib alone
[25] = at 0.00488 µM, OCI-P5x cells, without rucaparib
[26] = at 0.0195 µM, OCI-C5x cells, with rucaparib 10 µM, 100% = cells with rucaparib alone
[27] = at 0.0195 µM, OCI-C5x cells, without rucaparib
[28] = at 0.0195 µM, OCI-P5x cells, with rucaparib 20 µM, 100% = cells with rucaparib alone
[29] = at 0.0195 µM, OCI-P5x cells, without rucaparib
[30] = at 0.0781 µM, OCI-C5x cells, with rucaparib 10 µM, 100% = cells with rucaparib alone
[31] = at 0.0781 µM, OCI-C5x cells, without rucaparib
[32] = at 0.0781 µM, OCI-P5x cells, with rucaparib 20 µM, 100% = cells with rucaparib alone
[33] = at 0.0781 µM, OCI-P5x cells, without rucaparib
[34] = at 0.313 µM, OCI-C5x cells, with rucaparib 10 µM, 100% = cells with rucaparib alone
[35] = at 0.313 µM, OCI-C5x cells, without rucaparib
[36] = at 0.313 µM, OCI-P5x cells, with rucaparib 20 µM, 100% = cells with rucaparib alone
[37] = at 0.313 µM, OCI-P5x cells, without rucaparib
[38] = at 1.25 µM, OCI-C5x cells, with rucaparib 10 µM, 100% = cells with rucaparib alone
[39] = at 1.25 µM, OCI-C5x cells, without rucaparib
[40] = at 1.25 µM, OCI-P5x cells, with rucaparib 20 µM, 100% = cells with rucaparib alone
[41] = at 1.25 µM, OCI-P5x cells, without rucaparib
[42] = at 5 µM, OCI-C5x cells, with rucaparib 10 µM, 100% = cells with rucaparib alone
[43] = at 5 µM, OCI-C5x cells, without rucaparib
[44] = at 5 µM, OCI-P5x cells, with rucaparib 20 µM, 100% = cells with rucaparib alone
[45] = at 5 µM, OCI-P5x cells, without rucaparib

Cc1cnc(-c2ccccc2C(C)C)nc1NCc1ccc(-n2ccnn2)cc1
inactive: outcome [1] | outcome [2] | outcome [3] | outcome [4] | fold change [5, 10] 0.905 | z-score ([6]; MELAS cybrid survival, CellTiter-Glo 48 h, stronger effect = higher value) -0.372 | viability [7, 14] 118% | viability [7, 15] 116% | viability [7, 16] 101% | viability [7, 17] 100% | viability [7, 18] 132% | viability [7, 19] 118% | viability [7, 21] 102% | viability [7, 22] 132% | viability [7, 23] 120% | viability [7, 25] 102% | viability [7, 26] 123% | viability [7, 27] 110% | viability [7, 28] 103% | viability [7, 30] 123% | viability [7, 31] 118% | viability [7, 32] 100% | viability [7, 34] 126% | viability [7, 35] 126% | viability [7, 37] 101% | viability [7, 38] 127% | viability [7, 39] 119% | viability [7, 40] 104% | viability [7, 42] 129% | viability [7, 43] 130%
0.465: fold change [5, 11]
0.422: z-score ([6]; Rieske KO mouse fibroblast survival, CellTiter-Glo 72 h)
active: viability [7, 20] 95.9% | viability [7, 24] 98.5% | viability [7, 29] 97.4% | viability [7, 33] 97.6% | viability [7, 36] 96.4% | viability [7, 41] 96.9% | viability [7, 44] 94.5% | viability [7, 45] 97.8%
8340: cell count [5, 13]
7550: cell count [5, 12]

CN[C@H]1CN(c2ccc3c(=O)c(C(=O)O)cn(-c4nccs4)c3n2)C[C@@H]1OC
active: AC50 [1] 0.762 µM | AC50 [2] 4.28 µM | viability [7, 16] 98.3% | viability [7, 20] 92.3% | viability [7, 21] 97.9% | viability [7, 25] 98.6% | viability [7, 28] 93.2% | viability [7, 29] 95.3% | viability [7, 31] 92.5% | viability [7, 32] 91.4% | viability [7, 33] 91.4% | viability [7, 36] 79.7% | viability [7, 37] 62.5% | viability [7, 40] 63.6% | viability [7, 41] 41.5% | viability [7, 42] 9.22% | viability [7, 43] 12.6% | viability [7, 44] 9.42% | viability [7, 45] 6.69%
inactive: viability [7, 14] 118% | viability [7, 15] 108% | viability [7, 17] 105% | viability [7, 18] 121% | viability [7, 19] 111% | viability [7, 22] 107% | viability [7, 23] 103% | viability [7, 24] 100% | viability [7, 26] 110% | viability [7, 27] 110% | viability [7, 30] 110% | viability [7, 34] 143% | viability [7, 35] 119% | viability [7, 38] 154% | viability [7, 39] 118%

CO[C@@H]1[C@H](N(C)C(=O)c2ccccc2)C[C@H]2O[C@]1(C)n1c3ccccc3c3c4c(c5c6ccccc6n2c5c31)C(=O)NC4
inactive: outcome [8]
active: AC50 [1] 1.66 µM

Nc1nccn2c(C3CCC(C(=O)O)CC3)nc(-c3cc4cccc(Cl)c4[nH]3)c12 (centres undefined)
active: AC50 [1] 4.17 µM | AC50 [2] 2.63 µM
inactive: outcome [4]

Cc1c(O)cccc1C(=O)NC(CSc1ccccc1)C(O)CN1CC2CCCCC2CC1C(=O)NC(C)(C)C (centres undefined)
active: AC50 [1] 20.9 µM | AC50 [2] 20.9 µM | IC50 [4] 18.6 µM
inactive: fold change [5, 10] 1.31 | z-score [9] -1.88
0.935: fold change [5, 11]
1680: cell count [5, 13]
2190: cell count [5, 12]

CN(C)c1ccc(Nc2nc(N)n(C(=O)c3c(F)cccc3F)n2)cc1
active: AC50 [1] 8.33 µM | AC50 [2] 5.25 µM | IC50 [4] 14.8 µM

[O-][n+]1cccc(-c2nc3c(Cl)cccc3cc2[C@@H](Nc2ncnc3cccnc23)C(F)(F)F)c1
inactive: outcome [1] | outcome [3]
